The structures appear in SMILES notation.

Chain of Albumin (Bos taurus) (P02769 whole entry, looked up): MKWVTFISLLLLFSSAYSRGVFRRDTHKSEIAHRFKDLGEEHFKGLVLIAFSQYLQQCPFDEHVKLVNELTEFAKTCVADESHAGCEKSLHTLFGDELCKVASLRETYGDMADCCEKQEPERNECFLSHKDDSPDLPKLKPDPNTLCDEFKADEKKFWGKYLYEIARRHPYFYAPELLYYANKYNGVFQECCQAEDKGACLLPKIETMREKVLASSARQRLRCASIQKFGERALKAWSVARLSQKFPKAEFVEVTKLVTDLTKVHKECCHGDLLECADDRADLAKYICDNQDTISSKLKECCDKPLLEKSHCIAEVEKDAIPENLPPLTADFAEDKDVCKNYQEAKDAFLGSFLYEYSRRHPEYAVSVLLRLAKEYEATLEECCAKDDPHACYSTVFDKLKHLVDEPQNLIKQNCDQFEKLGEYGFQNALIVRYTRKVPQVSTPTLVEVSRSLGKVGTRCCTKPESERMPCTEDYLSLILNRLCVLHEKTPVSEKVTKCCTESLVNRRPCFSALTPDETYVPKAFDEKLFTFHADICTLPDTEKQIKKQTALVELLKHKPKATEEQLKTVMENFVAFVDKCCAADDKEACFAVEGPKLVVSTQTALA

The experiment concerns the target Albumin (Bos taurus) (UniProt P02769). Kind of experiment: bovine serum albumin binders on microarray, profiling panel, artefact control for SMM control protein annotation, biochemical, small-molecule microarray, Alexa647 label, 635/667 nm fluorescence (AID 1118).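 Note: score merges 667 nm emission intensity and signal-to-noise per printed compound spot.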 The conditions noted are these: BSA-A647 binding, fluorescence 635 nm, higher = more signal.
Take `COCC(=C=CC[C@@H](O)c1ccccc1OCCO)C[C@@H](O)c1cc(Cl)cc(Cl)c1O`: the composite z-score was 0.641.
As to `COc1ccc(C(=O)Nc2ccc(CN3C(=O)[C@@]4(O[C@@H](CCO)[C@H]([Si](C)(C)c5ccc(OC)cc5)[C@H]4C)c4ccccc43)cc2)cc1`, the composite z-score was -0.338.
Then `O=C1O[C@H](c2ccccc2)[C@H](c2ccccc2)N2[C@H]1[C@@H](C(=O)O)[C@]1(C(=O)Nc3ccc(C#CCCO)cc31)[C@H]2c1ccc(O)cc1`, with 0.279.
For `C=CC[C@@]1(C(N)=O)N=C(c2ccc(OCCCO)cc2)O[C@@H]1c1ccccc1CN=[N+]=[N-]`, the composite z-score was 0.85.
With `COCCOC(=O)N1C(=O)[C@@]2(c3cc(C#CC4=CCCCC4)ccc31)[C@H](C(=O)N1CCc3cc(OC)c(OC)cc3C1)[C@H]1C(=O)O[C@H](c3ccccc3)[C@H](c3ccccc3)N1[C@@H]2c1ccc(OCCO)cc1` the figure was 0.448; with `COc1ccc(C(O)C2C=CC3C(=O)N(c4ccccc4)C(=O)C3N2Nc2ccccc2F)cc1OCc1ccccc1` (stereo unspecified), 1.01; with `C=C(COC)/C(=C/C[C@@H](OC(C)=O)c1ccc(CO)o1)c1cnc2ccccc2c1`, 0.555.
Compound `O=C1C[C@]2(c3ccc([N+](=O)[O-])cc3)C(=O)N(CCN3CCOCC3)c3cc(CO)ccc3[C@H]2N1C1CCCCC1` displayed a composite z-score of 0.883.
`COC(=O)C=C(CC(O)c1cccc(Cl)c1)OC` (stereo unspecified) returned a composite z-score of 1.04.
As to `COc1cc2c(cc1OC)CN(C(=O)[C@@H]1[C@H]3C(=O)O[C@H](c4ccccc4)[C@H](c4ccccc4)N3[C@H](c3ccc(O)cc3)[C@@]13C(=O)Nc1ccc(C#CC4(O)CCCCCC4)cc13)CC2`, the composite z-score was -0.0111.
As to `[N-]=[N+]=NCc1ccccc1C[C@@]1(C(=O)NCC(O)CO)N=C(c2ccc(OCCCO)cc2)O[C@@H]1c1ccccc1N=[N+]=[N-]` (stereo partly specified), the composite z-score is 0.987.
Then `CCOC(=O)C[C@H]1[C@H](OC(=O)Cc2ccc3c(c2)OCO3)[C@@H](NC(=O)c2ccc(-c3ccccc3)cc2)c2cc(OCCCO)ccc2N1C(=O)c1ccc2ccccc2n1`, with 0.238; and `O=C(NCc1ccccc1)[C@@]1(Cc2ccccc2)N=C(c2ccc(OCCCO)cc2)O[C@H]1c1ccccc1`, with 0.974; and `O=C1NC(=O)C2C1C=CC(C(O)c1ccccc1)N2Nc1ccc(Cl)cc1Cl` (stereo unspecified), with 0.885.
With `CN(C)CCCNC(=O)[C@@]1(c2ccc([N+](=O)[O-])cc2)CC(=O)N(C2CCCCC2)[C@@H]1c1ccc(CO)cc1` the figure was 0.611; with `COC(=O)[C@@]1(Cc2ccccc2)[C@H]2c3cc(C(=O)N4CCCC4)n(Cc4cccc5ccccc45)c3C[C@H]2CN1C(=O)c1ccccc1`, 0.942.
Compound `CC(C)(C)OC(=O)CC[C@@]1(C(N)=O)N=C(c2ccc(OCCCO)cc2)O[C@@H]1c1ccccc1` showed a composite z-score of 0.604.
As for `COc1cc2c(cc1O)C=[N+](Cc1cccc(OC(F)(F)F)c1)CC2`, the composite z-score is 0.828.
In the case of `C=C(C)C1C(=C)CN([C@H](CO)c2ccccc2)C1=O` (stereo partly specified), the composite z-score stood at 0.16.
Compound `COCCCNC(=O)C1N=C(c2ccc(OCCCO)cc2)N(c2ccccc2)O1` (stereo unspecified) returned a composite z-score of 0.107.
As to `C=CC[C@@]1(C(=O)NCc2ccccc2)N=C(c2ccc(OCCCO)cc2)O[C@@H]1c1ccccc1N=[N+]=[N-]`, the composite z-score came out at 0.98.
Compound `CCOc1cc(C(O)C2C=CC3C(=O)N(c4ccccc4)C(=O)C3N2Nc2ccccc2)ccc1O` (stereo unspecified) returned a composite z-score of 0.0944.
Take `O=C1O[C@H](c2ccccc2)[C@H](c2ccccc2)N2[C@H]1[C@@H](C(=O)NC[C@H](O)c1ccccc1)[C@]1(C(=O)Nc3ccccc31)[C@H]2c1ccc(OCCO)cc1`: the composite z-score is 0.466.
The compound `COc1ccc(C(O)C2C=CC3C(=O)N(C)C(=O)C3N2N2CCCCC2)c2ccccc12` (stereo unspecified) came in with a composite z-score of 0.9.
`CN1C(=O)[C@]2(Cc3ccccc3)N=C(c3ccc(OCCCO)cc3)O[C@@H]2c2ccccc21` returned a composite z-score of 0.18.
In the case of `C=CCOC(=O)[C@H]1[C@@H]2C(=O)O[C@@H](c3ccccc3)[C@@H](c3ccccc3)N2[C@@H](c2ccc(OCCOC(=O)[C@@H]3C[C@@H]4C(=O)N[C@@H](CCCCN(C)C)C(=O)N4[C@@H]3c3ccc(O)cc3)cc2)[C@]12C(=O)Nc1ccc(I)cc12`, the composite z-score is -0.342.
`CC(C)(C)OC(=O)CC[C@@]1(C(=O)NCC(O)CO)N=C(c2ccc(OCCCO)cc2)O[C@@H]1c1ccccc1N=[N+]=[N-]` (stereo partly specified): the composite z-score is 0.866.
`O=C1NCC(=O)N2[C@@H]1C[C@@H](C(=O)O)[C@H]2c1cccc(OCCO)c1` yielded a composite z-score of -0.175.
`CC(C)OC(=O)C=C1C[C@@H](c2ccccc2C(F)(F)F)O[C@@H](c2ccccc2C(F)(F)F)O1` had a composite z-score of 0.629.
As to `C=CCOC(=O)[C@@H]1[C@H]2C(=O)O[C@H](c3ccccc3)[C@H](c3ccccc3)N2[C@H](c2ccc(OCCOC(=O)[C@@H]3C[C@@H]4C(=O)N5CCC[C@H]5C(=O)N4[C@@H]3c3ccc(O)cc3)cc2)[C@@]12C(=O)Nc1ccc(I)cc12`, the composite z-score was 0.71.
With `COc1cc2c(cc1OC)CN(C(=O)[C@H]1[C@@H]3C(=O)O[C@@H](c4ccccc4)[C@@H](c4ccccc4)N3[C@@H](c3ccc(O)cc3)[C@]13C(=O)Nc1ccc(C#CC4=CCCCC4)cc13)CC2`, the composite z-score turned out to be 0.672.
`COc1ccc(C(=O)Nc2ccc(CN3C(=O)[C@@]4(O[C@@H](CC(=O)N5CCC[C@H]5CO)[C@H]([Si](C)(C)c5ccc(OC)cc5)[C@H]4C)c4ccccc43)cc2)cc1` gave a composite z-score of 0.042.
Turning to `[N-]=[N+]=NCc1ccccc1C[C@]1(C(=O)NCC(O)CO)N=C(c2ccc(OCCCO)cc2)O[C@H]1c1ccccc1` (stereo partly specified), the composite z-score is 0.922.
Compound `COc1ccc([Si](C)(C)[C@H]2[C@H](CCO)O[C@@]3(C(=O)N(Cc4ccc(N5C(=O)COc6ccccc65)cc4)c4ccccc43)[C@@H]2C)cc1` showed a composite z-score of 0.373.
With `C=C(COC)/C(=C/C[C@H](OC(=O)c1ccncc1)c1ccc(OCCO)cc1)c1cnc2ccccc2c1` the figure was 0.808.
Turning to `C=CCOC(=O)[C@@H]1[C@H]2C(=O)O[C@H](c3ccccc3)[C@H](c3ccccc3)N2[C@H](c2ccc(OCCOC(=O)[C@@H]3C[C@@H]4C(=O)N[C@@H](Cc5ccccc5)C(=O)N4[C@@H]3c3ccc(O)cc3)cc2)[C@@]12C(=O)Nc1ccc(I)cc12`, the composite z-score was -0.47.

The values above are taken from PubChem BioAssay.
